KCNQ2 block = blocks the rat KCNQ2 potassium channel; O88943; CHO-K1 KCNQ2, FluxOR thallium flux, 20 min; hits give low values; B-score at 10 µM; actives 1.1% (n = 310,000);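 active = fluorescence ratio B-score at most minus 3 library SDs, with starting brightness B-score within 2 library SDs, cut at about -5.5 in these data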
Target sequence (O88943 whole entry, looked up): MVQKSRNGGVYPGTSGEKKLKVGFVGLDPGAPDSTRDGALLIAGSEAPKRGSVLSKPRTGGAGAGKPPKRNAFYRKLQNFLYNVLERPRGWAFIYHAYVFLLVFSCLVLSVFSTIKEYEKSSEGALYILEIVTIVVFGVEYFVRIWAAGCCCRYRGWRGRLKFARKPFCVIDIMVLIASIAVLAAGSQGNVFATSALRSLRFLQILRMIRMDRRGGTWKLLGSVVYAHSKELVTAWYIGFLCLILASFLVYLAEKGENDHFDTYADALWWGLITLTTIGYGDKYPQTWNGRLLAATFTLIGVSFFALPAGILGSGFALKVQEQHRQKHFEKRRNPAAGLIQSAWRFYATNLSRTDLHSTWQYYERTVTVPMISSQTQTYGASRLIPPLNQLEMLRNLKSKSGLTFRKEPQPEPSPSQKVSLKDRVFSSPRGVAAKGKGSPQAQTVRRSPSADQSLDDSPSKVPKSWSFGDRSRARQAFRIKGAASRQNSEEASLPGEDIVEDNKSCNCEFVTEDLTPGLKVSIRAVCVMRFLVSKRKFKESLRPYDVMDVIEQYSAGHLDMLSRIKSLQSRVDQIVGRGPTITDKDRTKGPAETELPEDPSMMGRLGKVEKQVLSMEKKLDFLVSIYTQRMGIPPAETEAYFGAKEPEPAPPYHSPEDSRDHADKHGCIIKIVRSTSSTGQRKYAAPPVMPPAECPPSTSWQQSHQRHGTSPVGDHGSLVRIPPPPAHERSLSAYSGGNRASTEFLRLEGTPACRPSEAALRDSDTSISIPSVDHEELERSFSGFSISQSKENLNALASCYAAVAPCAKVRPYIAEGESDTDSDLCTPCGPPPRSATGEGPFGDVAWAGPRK
KCNQ2 enhance = KCNQ2 (rat) channel potentiation; O88943; CHO-K1 KCNQ2, FluxOR thallium flux fluorescence; hits give high values; B-score at 10 µM; actives 0.54% (n = 310,000);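 active = fluorescence ratio B-score at least 3 SD of library B-scores, with initial fluorescence B-score within 3 of them, cut at about 5.3 in these data; same plate scores as AID 2156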;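 also: B-score of peak minus minimum over baseline fluorescence ratio after K+ and Tl+ stimulus; positive B-score means potentiation of KCNQ2 with more thallium influx and brighter signal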
Kir21 confirm = confirmation of mouse Kir2.1 potassium channel inhibitors; shares compounds with KCNQ2 enhance; Kir2.1-expressing cells, FluxOR thallium flux fluorescence; hits give low values; Tl flux remaining, % of negative control (hits give low values), % at 10 µM; actives 41% (n = 2,300);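 active = Primary-screen hit whose thallium flux fell at least 3 control SD below untreated wells in both duplicates, with normal baseline fluorescence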
HEK293 ctr = alters thallium flux in parental HEK293 cells, Kir2.1 counter-screen; shares compounds with KCNQ2 enhance; FluxOR thallium flux fluorescence; 0% = unstimulated blank wells; FluxOR signal as % of negative control (100 = no effect), % at 10 µM; actives 19% (n = 2,300); AID 2105;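 active = dye signal at least 3 control SD above or below untreated wells in both duplicates, raw fluorescence within 3, either direction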;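 also: percent is based on the flux ratio of peak minus minimum fluorescence over baseline F0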
CHO-K1 Tl ctr = alters thallium flux in parental CHO-K1 cells, KCNQ2 counter-screen. shares compounds with KCNQ2 enhance. activity increase over 3SD of controls, % at 10 µM. actives 43% (n = 1,200). FluxOR thallium flux fluorescence; zero = vehicle mean+3SD, 100% = vehicle-minus-blank window;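 active = signal rise of at least 3 SD above the untreated control mean, in both duplicate wells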;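 also: counter screen of KCNQ2 potentiator hits so any rise reflects channel-independent effects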
KCNQ1 pot spec = selectivity of KCNQ2 potentiators: effect on human KCNQ1 | shares compounds with KCNQ2 enhance | AID 2283 | actives 28% (n = 1,200) | activation over 3SD threshold, % at 10 µM | CHO KCNQ1 stable, FluxOR thallium flux fluorescence; beyond 3SD, as % of vehicle-control signal;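 active = fluorescence ratio rise of at least 3 SD of vehicle wells above their mean, in both replicate wells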
KCNQ2 pot conf = rat KCNQ2 channel potentiator confirmation. shares compounds with KCNQ2 enhance. CHO-KCNQ2 cells, FluxOR thallium flux fluorescence. potentiation, less the hit threshold, % at 10 µM. actives 68% (n = 1,200). AID 2287;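 active = fluorescence ratio rising 3 SD or more over the vehicle control mean in both replicates, plus primary screen hit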;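 also: peak minus minimum thallium fluorescence divided by baseline after K/Tl stimulus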
Kir21 spec = tests whether KCNQ2 potentiators also affect mouse Kir2.1. activity over 3SD threshold, % at 10 µM. shares compounds with KCNQ2 enhance. actives 2% (n = 1,200). HEK293 Kir2.1, FluxOR thallium flux fluorescence;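 active = fluorescence ratio rise of at least 3 SD above the vehicle-control mean, seen in both replicates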
KCNQ2 W236L MoA = rat KCNQ2 W236L mutant potentiation by KCNQ2 potentiators | shares compounds with KCNQ2 enhance | CHO KCNQ2-W236L, automated patch clamp current | current increase over 3SD of negative controls (%), hits give high values, % at 25 µM | actives 10% (n = 940);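 active = current increase at least 3 SD of the untreated controls above them in both duplicate recordings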
A number is an active result; . = inactive; / = no result shown; ! = not confirmed by another sample. Compounds with a hit are over-represented: about 1.6% of the library has one in this group of screens.

SMILES	KCNQ2 block	KCNQ2 enhance	Kir21 confirm	HEK293 ctr	CHO-K1 Tl ctr	KCNQ1 pot spec	KCNQ2 pot conf	Kir21 spec	others
c1ccc2c(c1)ncn2-c1ncnc2sc3c(c12)CCCC3	.	.	/	/	/	/	/	/
O=C(Cc1ccccc1)N/N=C/c1cc(Br)cc(Cl)c1O	.	6.1	.	.	4.8	.	20	.	KCNQ2 W236L MoA=25%
COc1ccc(CN(C)C(=O)c2cc(S(=O)(=O)N3CCOCC3)ccc2N2CCCC2)cc1	.	.	/	/	/	/	/	/
CC(C)Oc1ccc(CNC(=O)CC(c2ccccc2)c2cc(Cl)ccc2O)cc1 (stereo not given)	.	14.7	.	128.5%	10.8	17.7	59.0	.	KCNQ2 W236L MoA=.
COc1ccc(NC(=O)CN(C)C(=O)CNC(=O)c2ccc3c(c2)OCO3)cc1	.	.	/	/	/	/	/	/
Cc1ccc(Cl)cc1N1CCN(C(=O)c2ccc(CN3CCOCC3)cc2)CC1	.	.	/	/	/	/	/	/
Cc1cc(-n2c(C)cc(C(=O)CSc3nnnn3-c3ccccc3)c2C)no1	.	.	/	/	/	/	/	/
C#Cc1cccc(C(=O)N2CCCC(C(=O)c3ccc(OC)cc3C)C2)c1 (stereo not given)	.	/	/	/	/	/	/	/
COc1ccc(C)cc1S(=O)(=O)NC1CC1	.	.	/	/	/	/	/	/
CCc1nc(SCC(=O)N2CCC(C)CC2)c2c(=O)n(C)c(=O)n(C)c2n1	.	16	.	.	.	.	81	.	KCNQ2 W236L MoA=.
Cc1ccc(-n2cccc2C(=S)N=P(N(C)C)(N(C)C)N(C)C)cc1	.	/	.	.	/	/	/	/
COc1ccc(-n2c(SCC#N)nc3c(sc(=S)n3-c3ccccc3)c2=O)c(OC)c1	.	/	/	/	/	/	/	/
CC(C)(Oc1ccc(Cl)cc1)C(=O)OCC(=O)NCCc1ccccc1	.	.	62%	.	/	/	/	/
CCn1c(COc2ccc(=O)n(-c3ccccc3)n2)nnc1SCc1ccc(C)cc1	.	/	/	/	/	/	/	/
CC(C)[C@H](NC(=O)C1CCN(S(=O)(=O)c2ccccc2)CC1)C(=O)NCc1ccncc1	.	.	/	/	/	/	/	/
CCOC(=O)c1n[nH]c2ccccc12	.	.	/	/	/	/	/	/
CC(=O)Nc1ccc(S(=O)(=O)NCc2ccc3[nH]c(C)cc3c2)cc1	.	5.4	.	.	3.8	.	.	.
CNS(=O)(=O)/C=C/c1ccccc1	.	16	.	.	.	.	.	.
Clc1ccc(-c2nsc(N3CCOCC3)n2)c(Cl)c1	.	.	/	/	/	/	/	/
CCOc1ccc(CNC(=O)C2CCCN(S(=O)(=O)N3CC(C)CC(C)C3)C2)cc1OC (stereo not given)	.	.	/	/	/	/	/	/
CCOC(=O)CSc1nc(CC)nc2ccccc12	.	.	/	/	/	/	/	/
Cc1ccc(NC(=O)C(=O)NNC(=O)c2cccs2)cc1	.	10.2	.	341.0%	.	.	34.9	.	KCNQ2 W236L MoA=.
O=C(O)C1CCCCC1C(=O)NCCc1ccc(F)cc1 (stereo not given)	.	.	/	/	/	/	/	/
Cc1cccc(/C=C2/S/C(=N/N=C3\CC4CCC3(C)C4(C)C)NC2=O)c1 (stereo not given)	.	20.6	.	.	.	.	.	.	KCNQ2 W236L MoA=.
COc1ccc(C(CC(=O)O)NC(=O)COc2cc(C)ccc2C)cc1OC (stereo not given)	.	.	/	/	/	/	/	/
SMILES	KCNQ2 block	KCNQ2 enhance	Kir21 confirm	HEK293 ctr	CHO-K1 Tl ctr	KCNQ1 pot spec	KCNQ2 pot conf	Kir21 spec	others
c1ccc(-c2n[nH]c(-c3ccccn3)n2)cc1	.	14	.	.	.	.	48	.	KCNQ2 W236L MoA=.
CCc1ccccc1NC(=O)CC(NCc1ccccc1)C(=O)O (stereo not given)	.	.	/	/	/	/	/	/
Cc1ccc(O)c(NC(=S)NC(=O)Cc2ccc(Cl)cc2)c1	.	7.03	.	.	0.0	.	.	.
OC(CNCCC(c1ccccc1)c1ccccc1)COc1ccccc1 (stereo not given)	.	/	36%	.	/	/	/	/
CCN(CC)CCCN(C(=O)c1ccco1)c1nc(-c2ccc(Cl)cc2)cs1	.	/	51.0%	.	/	/	/	/
COc1ccc(CN(C)CC(=O)NC2CCCc3ccccc32)cc1OC (stereo not given)	.	/	/	/	/	/	/	/
CCOC(=O)C1=C(N)OC2=C(C(=O)CC(C)(C)C2)C1c1ccoc1 (stereo not given)	.	.	/	/	/	/	/	/
OCc1cc(C(O)CNCCCCCCOCCCCc2ccccc2)ccc1O (stereo not given)	.	.	32%	.	/	/	/	/
COc1cccc(CN(C)C(=O)/C=C/c2ccc(S(=O)(=O)N3CCCCCC3)cc2)c1	.	/	/	/	/	/	/	/
Cn1c(=O)cc(SCC(=O)NCC2CCCO2)c2ccc(Cl)cc21 (stereo not given)	.	6.2	.	.	.	92	.	.
CC(NCc1ccc(OCc2ccc(Cl)cc2)cc1)C(O)c1ccccc1 (stereo not given)	.	/	/	/	/	/	/	/
FC(F)(F)c1cnc(Oc2ccccc2-c2nnco2)c(Cl)c1	.	7.4	.	.	.	.	53	.	KCNQ2 W236L MoA=.
Cc1cc(C(=O)NNC(=O)CN2C(=O)NC(C)(c3ccccc3)C2=O)c(C)o1 (stereo not given)	.	/	/	/	/	/	/	/
CCOC(=O)c1c(CSC(=N)N)n(-c2ccc(C)cc2)c2cc(Br)c(OC(C)=O)cc12	.	/	58%	.	/	/	/	/
COCCSc1ccccc1C(=O)Nc1nnc(COC)s1	.	/	/	/	/	/	/	/
O=C(Nc1cccc(O)c1)c1cc(S(=O)(=O)N2CCCC2)ccc1Cl	.	5.3	.	.	40	.	.	.
Cc1ccc(CNC(=O)C2CCN(S(=O)(=O)c3ccc4c(c3)CC(C)N4C(=O)C3CCC3)CC2)o1 (stereo not given)	.	6.58	.	.	.	.	.	.
CC1CCN(CC(=O)Nc2ccc(S(=O)(=O)N3CCCCC3)cc2)CC1	.	.	/	/	/	/	/	/
CCc1ccc(CNC(=O)C2CCN(S(=O)(=O)N3CCC(C)CC3)CC2)cc1	.	6.9	.	.	.	.	.	.
O=S(=O)(c1cccc2nsnc12)N1CCCCC1	.	.	/	/	/	/	/	/
CCn1ccnc1CN(C)Cc1cn(-c2ccc(C)cc2)nc1-c1ccc(F)cc1	.	/	/	/	/	/	/	/
COc1ccc(CNCCC(c2ccc(F)cc2)c2ccc(OC(C)C)cc2)cc1OC (stereo not given)	.	/	44.5%	.	/	/	/	/
O=C1CCCCN1CCC(=O)N1CCCC(N2CCN(c3ccccc3)CC2)C1 (stereo not given)	.	/	/	/	/	/	/	/
C[C@@H](NC(=O)[C@@H]1Cc2ccccc2CN1)C(=O)NCC1CCCO1 (stereo not given in full)	.	/	/	/	/	/	/	/
CCc1ccc(NC(=O)CCC(=O)Nc2nnc(C(F)(F)F)s2)cc1	.	.	/	/	/	/	/	/

Screens from PubChem BioAssay.
